Measurements reported in PubChem BioAssay (Tox21).
Several values for one entry are separate records, joined by “and”; a condition that tells them apart may be missing. Identical values can stand only once. Records with an inconclusive call do not appear. A call without a number means that no potency is given here. Some compounds were tested as several samples or in several runs, with calls that do not always agree. Activity calls are given as the source filed them. Unless noted, the call rests on the fitted dose curve; in most records, active means well fitted curve in the direction sought with a large enough effect in the repeat runs; inconclusive means weak or mixed curves; inactive means no such curve, though single readings can be large; an effect the other way counts as inactive or inconclusive.

What was measured:
[1] = target: Vitamin D3 receptor (Homo sapiens) (UniProt P11473); test: qHTS assay to identify small molecule antagonists of the vitamin D receptor (VDR) signaling pathway (AID 743223; active means well fitted inhibition curve with a large enough effect in the signal ratio in the repeat runs, not every such curve was filed as active; the % refers to the signal ratio; further: potency means the concentration at half of the fitted maximal effect)
Procedure, shortened: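 VDR-bla cells were treated with compound plus 3 nM final 1alpha,25-dihydroxyvitamin D3 for 16 h at 37C. Beta-lactamase reporter read by B/G FRET substrate fluorescence after 2 h at room temperature. qHTS format.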

[2] = qHTS assay to identify small molecule agonists of the vitamin D receptor (VDR) signaling pathway - cell viability counter screen (AID 743224); further: nearly all actives have a fitted effect of over 50% in size; further: potency means the concentration at half of the fitted maximal effect
Procedure, shortened: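 Counter screen for cytotoxicity: VDR-bla cells at 2,000 cells/well, 16 h compound exposure, then CellTiter-Glo luminescence after the beta-lactamase measurement.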

[3] = qHTS assay to identify small molecule antagonists of the vitamin D receptor (VDR) signaling pathway - cell viability counter screen (AID 743225); further: nearly all actives have a fitted effect of over 50% in size; further: potency means the concentration at half of the fitted maximal effect
Procedure, shortened: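 VDR-UAS-bla HEK 293T cells were plated and incubated 4 h at 37C, then dosed with compound plus 3 nM (final) 1-alpha,25-dihydroxyvitamin D3 for 16 h. After the 2 h beta-lactamase read, viability in the same wells was read as CellTiter-Glo luminescence after 30 min at room temperature.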

[4] = qHTS assay to identify small molecule agonists of the endoplasmic reticulum stress response signaling pathway - cell viability counter screen (AID 1159517; calls by dose curve; further: nearly all actives have a fitted effect of over 50% in size; further: potency means the concentration at half of the fitted maximal effect)
Procedure, shortened: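 In parallel with the ESRE reporter read, cytotoxicity was scored by CellTiter-Glo luminescence (30 min, room temperature) on HeLa ESRE-bla cells dosed for 5 hr.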

[5] = qHTS assay to identify small molecule antagonists of the retinoid-related orphan receptor gamma (ROR-gamma) signaling pathway - cell viability counter screen (AID 1159520); further: nearly all actives have a fitted effect of over 50% in size; further: potency means the concentration at half of the fitted maximal effect
Procedure, shortened: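 Tet-on ROR gamma CHO cells were given compounds for 2 hr, then doxycycline hyclate at 1 uM final, and incubated 16 hr at 37 C. Viability was measured as ATP content by CellTiter-Glo luminescence.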

[6] = qHTS assay to identify small molecule agonists of the AP-1 signaling pathway - cell viability counter screen (AID 1159525; calls by dose curve; further: nearly all actives have a fitted effect of over 55% in size; further: potency means the concentration at half of the fitted maximal effect)
Procedure, shortened: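 Same-well cytotoxicity counter screen of the Tox21 10K library in ME-180 cells. The readout is ATP-dependent luminescence after 5 h compound treatment. Data are normalised to DMSO and tetra n-octyl ammonium bromide controls.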

[7] = qHTS assay to identify small molecule agonists of the AP-1 signaling pathway (AID 1159526; calls by dose curve)
[8] = qHTS assay to identify small molecule antagonists of the retinoid acid receptor (RAR) signaling pathway - cell viability counter screen (AID 1159551); further: nearly all actives have a fitted effect of over 35% in size; further: potency means the concentration at half of the fitted maximal effect
Procedure, shortened: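 Measured by luminescent ATP detection, viability reflects C3RL4 cells treated 6 h at 37 C with test chemicals in the presence of 1 uM (final) retinol.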

[9] = target: Peroxisome proliferator-activated receptor delta (Homo sapiens) (UniProt Q03181); test: qHTS assay to identify small molecule agonists of the peroxisome proliferator-activated receptor delta (PPARd) signaling pathway (AID 743212; calls by dose curve)
Procedure, shortened: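 Tox21 library screened in GeneBLAzer PPARd UAS-bla HEK293H cells. After compound treatment at 37 C, a FRET-based beta-lactamase substrate was applied for 2 h and fluorescence recorded.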

[10] = qHTS assay to identify small molecule antagonists of the peroxisome proliferator-activated receptor delta (PPARd) signaling pathway - cell viability counter screen (AID 743213); further: nearly all actives have a fitted effect of over 50% in size; further: potency means the concentration at half of the fitted maximal effect
Procedure, shortened: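 Viability counter-screen, qHTS format: PPARd-bla HEK293H, L165041 300 nM final, 17 h compound exposure at 37 C, CellTiter-Glo luminescence after 30 min RT.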

[11] = qHTS assay to identify small molecule agonists of the farnesoid-X-receptor (FXR) signaling pathway - cell viability counter screen (AID 743218); further: nearly all actives have a fitted effect of over 45% in size; further: potency means the concentration at half of the fitted maximal effect
Procedure, shortened: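 Same-well cytotoxicity check on FXR-UAS-bla HEK 293T cells: 5 h attachment, 16 h compound at 37 C, CellTiter-Glo luminescence read at room temperature after 30 min.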

[12] = target: Bile acid receptor (Homo sapiens) (UniProt Q96RI1); test: qHTS assay to identify small molecule agonists of the farnesoid-X-receptor (FXR) signaling pathway (AID 743220; active means well fitted activation curve with a large enough effect in the signal ratio in the repeat runs, not every such curve was filed as active; the % refers to the signal ratio)
Procedure, shortened: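 FXR-UAS-bla HEK 293T cells carrying a UAS-driven beta-lactamase reporter were plated for 5 h at 37C/5% CO2, then exposed to DMSO-dissolved Tox21 10K compounds for 16 h at 37C. A LiveBLAzer B/G FRET substrate was loaded for 2 h at room temperature before fluorescence reading.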

[13] = qHTS assay to identify small molecule antagonists of the farnesoid-X-receptor (FXR) signaling pathway - cell viability counter screen (AID 743221; active means well fitted cell-killing curve with a large enough effect in the repeat runs, not every such curve was filed as active; further: nearly all actives have a fitted effect of over 50% in size; further: potency means the concentration at half of the fitted maximal effect)
Procedure, shortened: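 GeneBLAzer FXR-UAS-bla HEK 293T cells, compound plus chenodeoxycholic acid (50 uM final), 16 h at 37 C. CellTiter-Glo added to the same wells after the beta-lactamase read; luminescence read after 30 min at room temperature as viability.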

[14] = target: Nuclear receptor ROR-gamma (Homo sapiens) (UniProt P51449); test: qHTS assay to identify small molecule antagonists of the retinoid-related orphan receptor gamma (ROR-gamma) signaling pathway (AID 1159521; further: nearly all actives have a fitted effect of over 50% in size; further: potency means the concentration at half of the fitted maximal effect)
Procedure, shortened: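 Tet-on ROR-gamma CHO cells with ROR response element-luciferase reporter; compounds added 2 hr before 1 uM doxycycline induction, then 16 hr at 37 C. Antagonism scored as decreased ONE-Glo luminescence.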

[15] = qHTS assay to identify small molecule agonists of the RXR signaling pathway - cell viability counter screen (AID 1159529); further: nearly all actives have a fitted effect of over 50% in size; further: potency means the concentration at half of the fitted maximal effect
Procedure, shortened: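 RXR-alpha-UAS-bla HEK 293T cells in medium with 2% charcoal-stripped FBS were pre-incubated 5 hr, then compound-treated 16 hr at 37 C. Viability was read by CellTiter-Glo luminescence in the same wells as the beta-lactamase assay, with tetraoctyl ammonium bromide as positive control.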

[16] = target: Vitamin D3 receptor (Homo sapiens) (UniProt P11473); test: qHTS assay to identify small molecule agonists of the vitamin D receptor (VDR) signaling pathway (AID 743222; calls by dose curve)
Procedure, shortened: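 Using LiveBLAzer B/G FRET detection, agonism was scored in VDR-bla cells exposed overnight (16 h, 37C) to DMSO-dissolved compounds; substrate incubation was 2 h at room temperature.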

[17] = target: Retinoic acid receptor RXR-alpha (Homo sapiens) (UniProt P19793); test: qHTS assay to identify small molecule agonists of the RXR signaling pathway (AID 1159527; calls by dose curve; further: nearly all actives have a fitted effect of over 35% in size)
Procedure, shortened: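 GeneBLAzer RXR-alpha-UAS-bla HEK 293T cells in 2% charcoal-stripped FBS medium were exposed to compounds for 16 hr at 37 C in agonist mode. Beta-lactamase reporter read as 460/530 nm FRET ratio after 2 hr substrate loading.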

[18] = target: Bile acid receptor (Homo sapiens) (UniProt Q96RI1); test: qHTS assay to identify small molecule antagonists of the farnesoid-X-receptor (FXR) signaling pathway (AID 743217; active means well fitted inhibition curve with a large enough effect in the signal ratio in the repeat runs, not every such curve was filed as active; the % refers to the signal ratio; further: potency means the concentration at half of the fitted maximal effect)
Procedure, shortened: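 Quantitative HTS, beta-lactamase reporter format: FXR-UAS-bla HEK 293T cells co-treated 16 h at 37 °C with compounds and 50 uM final chenodeoxycholic acid, then read by B/G FRET fluorescence.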

[19] = target: Peroxisome proliferator-activated receptor delta (Homo sapiens) (UniProt Q03181); test: qHTS assay to identify small molecule antagonists of the peroxisome proliferator-activated receptor delta (PPARd) signaling pathway (AID 743215; active means well fitted inhibition curve with a large enough effect in the signal ratio in the repeat runs, not every such curve was filed as active; the % refers to the signal ratio;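 further: cells stimulated with agonist L165041 at 300 nM final during compound exposure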; further: potency means the concentration at half of the fitted maximal effect)
Procedure, shortened: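 Screen format: qHTS, antagonist mode. HEK293H PPARd-bla cells received compound and 300 nM L165041 (final), 17 h, 37 C. Beta-lactamase detected via FRET substrate fluorescence, 2 h, room temperature.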

Sequence of Vitamin D3 receptor (Homo sapiens) (P11473 whole entry, looked up): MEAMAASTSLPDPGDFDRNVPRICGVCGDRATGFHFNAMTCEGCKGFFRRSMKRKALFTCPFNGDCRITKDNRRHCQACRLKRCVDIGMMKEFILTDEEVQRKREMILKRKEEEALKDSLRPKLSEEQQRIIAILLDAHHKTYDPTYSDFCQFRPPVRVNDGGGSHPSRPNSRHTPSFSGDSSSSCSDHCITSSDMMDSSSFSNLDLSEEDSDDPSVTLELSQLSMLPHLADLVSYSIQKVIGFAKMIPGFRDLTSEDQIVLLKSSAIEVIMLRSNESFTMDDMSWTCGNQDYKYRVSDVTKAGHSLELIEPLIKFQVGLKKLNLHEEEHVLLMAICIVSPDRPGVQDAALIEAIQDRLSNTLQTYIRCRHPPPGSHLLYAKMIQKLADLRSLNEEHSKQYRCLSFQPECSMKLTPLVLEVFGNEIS
Sequence of Retinoic acid receptor RXR-alpha (Homo sapiens) (P19793 whole entry, looked up): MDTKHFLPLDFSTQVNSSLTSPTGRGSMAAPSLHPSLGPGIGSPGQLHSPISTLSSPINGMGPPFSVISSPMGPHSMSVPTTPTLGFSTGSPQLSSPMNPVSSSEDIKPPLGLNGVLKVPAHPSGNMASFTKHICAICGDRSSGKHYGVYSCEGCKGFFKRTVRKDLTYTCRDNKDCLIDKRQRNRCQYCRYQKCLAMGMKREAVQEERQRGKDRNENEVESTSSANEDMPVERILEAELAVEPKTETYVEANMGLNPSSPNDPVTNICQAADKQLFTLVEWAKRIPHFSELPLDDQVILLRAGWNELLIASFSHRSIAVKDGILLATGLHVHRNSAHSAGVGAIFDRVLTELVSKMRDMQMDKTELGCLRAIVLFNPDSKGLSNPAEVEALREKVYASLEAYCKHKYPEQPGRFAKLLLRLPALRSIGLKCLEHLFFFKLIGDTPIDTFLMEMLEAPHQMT
Sequence of Bile acid receptor (Homo sapiens) (Q96RI1 whole entry, looked up): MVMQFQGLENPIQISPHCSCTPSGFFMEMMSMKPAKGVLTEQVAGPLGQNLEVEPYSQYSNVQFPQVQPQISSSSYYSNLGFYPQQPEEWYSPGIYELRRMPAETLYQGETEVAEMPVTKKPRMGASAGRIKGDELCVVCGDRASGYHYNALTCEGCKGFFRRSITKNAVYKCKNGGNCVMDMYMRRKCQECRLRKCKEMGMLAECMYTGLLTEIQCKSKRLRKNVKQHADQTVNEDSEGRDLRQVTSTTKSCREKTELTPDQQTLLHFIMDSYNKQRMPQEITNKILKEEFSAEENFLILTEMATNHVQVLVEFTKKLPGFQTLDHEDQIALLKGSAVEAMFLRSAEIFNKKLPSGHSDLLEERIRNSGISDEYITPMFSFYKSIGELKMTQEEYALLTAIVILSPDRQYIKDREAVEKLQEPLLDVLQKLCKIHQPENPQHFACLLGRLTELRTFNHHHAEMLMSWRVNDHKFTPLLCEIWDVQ
Sequence of Peroxisome proliferator-activated receptor delta (Homo sapiens) (Q03181 whole entry, looked up): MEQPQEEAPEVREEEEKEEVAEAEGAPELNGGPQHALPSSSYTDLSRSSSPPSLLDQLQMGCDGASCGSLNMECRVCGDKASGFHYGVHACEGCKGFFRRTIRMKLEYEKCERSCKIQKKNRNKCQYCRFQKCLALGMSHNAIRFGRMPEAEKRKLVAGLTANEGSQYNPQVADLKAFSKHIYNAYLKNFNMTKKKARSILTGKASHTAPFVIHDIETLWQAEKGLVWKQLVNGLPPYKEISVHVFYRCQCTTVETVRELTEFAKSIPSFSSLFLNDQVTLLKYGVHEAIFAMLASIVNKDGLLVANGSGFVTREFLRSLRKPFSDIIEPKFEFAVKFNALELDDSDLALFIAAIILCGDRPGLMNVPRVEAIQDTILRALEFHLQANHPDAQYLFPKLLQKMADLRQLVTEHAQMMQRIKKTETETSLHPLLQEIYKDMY

SMILES | Potency [1] | Potency [2] | Potency [3] | Potency [4] | Potency [5] | Potency [6] | Potency [7] | Potency [8] | outcome [9] | Potency [10] | Potency [11] | Potency [12] | Potency [13] | Potency [14] | Potency [15] | Potency [16] | Potency [17] | Potency [18] | Potency [19]
C=CCCCCCCC=C | inactive | 49.1 µM (active) | inactive | 55.1 µM (active) | inactive | inactive | inactive | inactive |  |  |  |  |  |  |  |  |  |  | 
CCN=c1cc2oc3cc(NCC)c(C)cc3c(-c3ccccc3C(=O)OCC)c-2cc1C |  | 27.4 µM (active) and 24.5 µM (active) | 48.8 µM (active) and 24.5 µM (active) | 24.5 µM (active) and 38.9 µM (active) | 27.2 µM (active) and 24.3 µM (active) |  |  | 60.9 µM (active) and 48.6 µM (active) | inactive | 38.8 µM (active) and 24.5 µM (active) | 48.8 µM (active) and 38.9 µM (active) | inactive | 54.7 µM (active) and 54.9 µM (active) | 3.84 µM (active) and 6.86 µM (active) | 38.8 µM (active) and 49 µM (active) |  |  |  | 
CC(C)(C)CC(C)(C)c1ccccc1O | 43.9 µM (active) | 19.6 µM (active) | 22 µM (active) | 49.2 µM (active) | 61.4 µM (active) | 43.9 µM (active) |  | 54.8 µM (active) | inactive | 39.1 µM (active) |  |  | 43.9 µM (active) | 68.9 µM (active) | 39.1 µM (active) | inactive |  |  | 
O=C(O)CCn1c2c(c3ccccc31)C[C@H](NS(=O)(=O)c1ccc(F)cc1)CC2 |  | inactive | inactive | inactive | inactive | inactive |  | inactive |  | inactive | inactive |  | inactive |  | inactive |  |  |  | 
CN1[C@@H]2CC[C@H]1CC(OC(=O)C(CO)c1ccccc1)C2 (some centres not stated) |  |  |  | inactive | inactive | inactive | inactive | inactive |  | inactive | inactive |  | inactive |  | 48.9 µM (active) |  | inactive |  | 
CCN=C1C=CC(=C(c2ccc(N(CC)CC)cc2)c2ccc(N(CC)CC)cc2)c2ccccc21 |  | 4.87 µM (active) | 19.4 µM (active) | 38.7 µM (active) | 6.82 µM (active) | 38.7 µM (active) |  | 24.2 µM (active) |  | 12.2 µM (active) | 6.88 µM (active) |  | 13.7 µM (active) | 2.71 µM (active) | 15.4 µM (active) |  |  |  | 
CN1[C@@H]2CC[C@@H]1CC(OC(=O)C(CO)c1ccccc1)C2 (some centres not stated) |  |  |  | inactive | inactive | inactive | inactive | inactive |  | inactive | inactive |  | inactive |  |  |  |  |  | 
O=C1c2c(O)ccc([N+](=O)[O-])c2C(=O)c2c([N+](=O)[O-])ccc(O)c21 |  | 10.9 µM (active) | 9.68 µM (active) | 24.3 µM (active) | 27.1 µM (active) | 24.3 µM (active) |  |  |  | 13.7 µM (active) | 54.4 µM (active) |  | 43.2 µM (active) | 24.1 µM (active) | 17.2 µM (active) |  |  |  | 
C1CC(COCC2CO2)CCC1COCC1CO1 (configuration not stated) |  | inactive |  | inactive | inactive | inactive |  | inactive | inactive | inactive | inactive |  | inactive |  | inactive | inactive |  | inactive | 
CSc1ccc2c(c1)N(CCC1CCCCN1C)c1ccccc1S2 (configuration not stated) |  | inactive and 26.6 µM (active) | 24.4 µM (active) and 23.9 µM (active) | 43.5 µM (active) | 48.4 µM (active) and inactive | 43.5 µM (active) and inactive |  | 60.9 µM (active) | inactive | 21.8 µM (active) and 13.3 µM (active) | 21.8 µM (active) and 16.8 µM (active) |  | 38.7 µM (active) and 29.8 µM (active) | 27.2 µM (active) and inactive | 19.4 µM (active) and 26.8 µM (active) | inactive |  |  | 26.6 µM (active)
c1ccc(Sc2ccccc2)cc1 | inactive | 49 µM (active) | inactive | 43.6 µM (active) | inactive | inactive |  | inactive |  |  | inactive |  | inactive | inactive |  | inactive |  |  | 
C/C=C/C(=O)Oc1c(CCCCCC(C)C)cc([N+](=O)[O-])cc1[N+](=O)[O-] |  | 13.8 µM (active) |  | 21.9 µM (active) | 19.3 µM (active) |  |  | inactive |  | 24.5 µM (active) |  |  | 43.6 µM (active) | 6.11 µM (active) | 24.5 µM (active) |  |  | 24.5 µM (active) | 
Brc1ccccc1-c1ccccc1 |  | inactive |  | 41.3 µM (active) | inactive | inactive |  | inactive | inactive |  |  |  | inactive | inactive |  | inactive | inactive |  | 
CC1CCCNC1 (configuration not stated) |  | 47.9 µM (active) | inactive | inactive | inactive | inactive |  | inactive |  |  | inactive |  | inactive | inactive |  |  |  |  | 
CCCCCCCCCCCCCOP(=O)(O)O |  | inactive |  | 30.9 µM (active) | inactive | inactive |  | inactive | inactive |  | inactive |  | inactive |  | inactive | inactive |  |  | inactive
O=C1C=CC(=O)N1c1ccccc1 | 12.3 µM (active) | 11 µM (active) | 15.5 µM (active) | 34.7 µM (active) | 15.4 µM (active) | 24.5 µM (active) |  | 30.6 µM (active) |  | 15.5 µM (active) | 49 µM (active) |  |  |  | 15.5 µM (active) |  | inactive | 54.9 µM (active) | 
C=C(c1ccc(C(=O)O)cc1)c1cc2c(cc1C)C(C)(C)CCC2(C)C |  | 21.9 µM (active) and inactive | 21.3 µM (active) | 24.5 µM (active) and 19 µM (active) | 30.6 µM (active) | 30.9 µM (active) |  | 61.1 µM (active) |  | 21.9 µM (active) and 29.8 µM (active) | 24.5 µM (active) |  | inactive | 24.3 µM (active) and 23.7 µM (active) | 49 µM (active) and 23.9 µM (active) | inactive |  |  | 
